Reference: PubChem BioAssay AID1159580 (chemical genetic matrix, 2015)
Screen size: about 5,500 compounds; about 2,000 (36%) were called active. Not shown: some 18% with an inconclusive outcome. This is one part of the list. Unmarked numbers belong to inactive results. No stated cut-off is given here; in the data, active means normalized growth mostly below about 0.91 (no sharp cut-off); inconclusive means no clear call, values can overlap the other calls; inactive means mostly above about 0.92.

Assay: chemical genetic growth profiling, strain panel (AID 1159580);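 further: tested at 20 µM; growth read once vehicle control cultures reached saturation at 30 °C; 1 = growth at the plate median or of vehicle wells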
Conditions: S. cerevisiae deletion strains, growth OD
[1] = locus YDL101C, strain DUN1, stronger effect = lower value
[2] = locus YHR030C, strain SLT2, stronger effect = lower value

Q: With `Cc1c(-n2cccc2)cc2c(c1[N+](=O)[O-])C(C)(C)CC2(C)C` as the compound, how does the normalized growth (locus YAL013W, strain DEP1, stronger effect = lower value) read?
A: The normalized growth was 1.01.

Q: What about the normalized growth (locus YBR229C, strain ROT2, stronger effect = lower value) of the same compound?
A: Its normalized growth is 1.01.

Q: What about the normalized growth (locus YCL061C, strain MRC1, stronger effect = lower value) of the same compound?
A: The normalized growth was 1.01.

Q: What about the normalized growth [1] of the same compound?
A: The normalized growth was 1.02.

Q: What about the normalized growth (locus YDR150W, strain NUM1, stronger effect = lower value) of the same compound?
A: Its normalized growth is 1.02.

Q: And the normalized growth (locus YEL061C, strain CIN8, stronger effect = lower value)?
A: Its normalized growth is 1.

Q: And the normalized growth (locus YGR078C, strain PAC10, stronger effect = lower value)?
A: Its normalized growth is 1.02.

Q: What about the normalized growth [2] of the same compound?
A: Its normalized growth is 1.05.

Q: And the normalized growth (locus YHR087W, strain rtc3, stronger effect = lower value)?
A: The normalized growth was 1.01.

Q: What about the normalized growth (locus YJL187C, strain SWE1, stronger effect = lower value) of the same compound?
A: The normalized growth was 1.02.

Q: And the normalized growth (locus YJR043C, strain POL32, stronger effect = lower value)?
A: The normalized growth was 1.01.

Q: And the normalized growth (locus YJR075W, strain HOC1, stronger effect = lower value)?
A: The normalized growth was 1.05.

Q: And the normalized growth (locus YLR039C, strain RIC1, stronger effect = lower value)?
A: Its normalized growth is 1.06.

Q: What about the normalized growth (locus YLR058C, strain SHM2 (second series), stronger effect = lower value) of the same compound?
A: The normalized growth was 0.994.

Q: What about the normalized growth (locus YLR085C, strain ARP6, stronger effect = lower value) of the same compound?
A: The normalized growth was 1.01.

Q: And the normalized growth (locus YLR262C, strain YPT6, stronger effect = lower value)?
A: The normalized growth was 1.07.

Q: What about the normalized growth (locus YML094W, strain GIM5, stronger effect = lower value) of the same compound?
A: The normalized growth was 1.02.

Q: And the normalized growth (locus YMR219W, strain ESC1, stronger effect = lower value)?
A: The normalized growth was 1.02.

Q: And the normalized growth (locus YMR263W, strain SAP30, stronger effect = lower value)?
A: Its normalized growth is 1.

Q: And the normalized growth (locus YNL153C, strain GIM3, stronger effect = lower value)?
A: The normalized growth was 0.998.

Q: What about the normalized growth (locus YNL298W, strain CLA4 (second series), stronger effect = lower value) of the same compound?
A: Its normalized growth is 1.04.

Q: And the normalized growth (locus YNL322C, strain KRE1, stronger effect = lower value)?
A: The normalized growth was 1.02.

Q: And the normalized growth (locus YNR030W, strain Alg12, stronger effect = lower value)?
A: Its normalized growth is 1.01.

Q: What about the normalized growth (locus YOL006C, strain TOP1, stronger effect = lower value) of the same compound?
A: The normalized growth was 1.03.

Q: And the normalized growth (locus YPL055C, strain LGE1, stronger effect = lower value)?
A: Its normalized growth is 1.

Q: What about the normalized growth (locus YPL241C, strain CIN2, stronger effect = lower value) of the same compound?
A: The normalized growth was 1.

Q: What about the normalized growth (locus YPR135W, strain CTF4, stronger effect = lower value) of the same compound?
A: The normalized growth was 1.04.

Q: Which normalized growth (locus YAR019C, strain CDC15, stronger effect = lower value) does the source give for `N#C/C(=N/Nc1ccc(Cl)cc1)C(N)=S` here?
A: The normalized growth was 0.44 (active).

Q: And the normalized growth (locus YBL105C, strain PKC1, stronger effect = lower value)?
A: Its normalized growth is 0.434 (active).

Q: And the normalized growth (locus YBR135W, strain CKS1, stronger effect = lower value)?
A: Its normalized growth is 0.529 (active).

Q: What about the normalized growth (locus YBR136W, strain MEC1, stronger effect = lower value) of the same compound?
A: The normalized growth was 0.513 (active).

Q: What about the normalized growth (locus YBR160W, strain CDC28, stronger effect = lower value) of the same compound?
A: The normalized growth was 0.515 (active).

Q: And the normalized growth (locus YDL017W, strain CDC7, stronger effect = lower value)?
A: Its normalized growth is 0.616 (active).

Q: What about the normalized growth (locus YDL028C, strain MPS1, stronger effect = lower value) of the same compound?
A: Its normalized growth is 0.647 (active).

Q: What about the normalized growth [1] of the same compound?
A: Its normalized growth is 0.345 (active).

Q: And the normalized growth (locus YDL108W, strain KIN28, stronger effect = lower value)?
A: Its normalized growth is 0.617 (active).

Q: What about the normalized growth (locus YDL132W, strain cdc53, stronger effect = lower value) of the same compound?
A: Its normalized growth is 0.43 (active).

Q: And the normalized growth (locus YDL214C, strain PRR2, stronger effect = lower value)?
A: The normalized growth was 0.176 (active).

Q: What about the normalized growth (locus YDR052C, strain DBF4, stronger effect = lower value) of the same compound?
A: Its normalized growth is 0.825 (active).

Q: What about the normalized growth (locus YDR054C, strain cdc34, stronger effect = lower value) of the same compound?
A: Its normalized growth is 0.325 (active).

Q: What about the normalized growth (locus YDR226W, strain ADK1, stronger effect = lower value) of the same compound?
A: Its normalized growth is 0.57 (active).

Q: And the normalized growth (locus YDR477W, strain SNF1, stronger effect = lower value)?
A: Its normalized growth is 0.155 (active).

Q: What about the normalized growth (locus YER123W, strain YCK3, stronger effect = lower value) of the same compound?
A: The normalized growth was 0.197 (active).

Q: And the normalized growth (locus YER133W, strain GLC7, stronger effect = lower value)?
A: The normalized growth was 0.194 (active).

Q: And the normalized growth (locus YFL009W, strain cdc4, stronger effect = lower value)?
A: Its normalized growth is 0.468 (active).

Q: And the normalized growth (locus YFL029C, strain CAK1, stronger effect = lower value)?
A: The normalized growth was 0.467 (active).

Q: What about the normalized growth (locus YFR003C, strain YPI1, stronger effect = lower value) of the same compound?
A: The normalized growth was 0.644 (active).

Q: What about the normalized growth (locus YFR019W, strain FAB1, stronger effect = lower value) of the same compound?
A: Its normalized growth is 0.182 (active).

Q: And the normalized growth (locus YFR028C, strain CDC14, stronger effect = lower value)?
A: Its normalized growth is 0.577 (active).

Q: And the normalized growth (locus YGR040W, strain KSS1, stronger effect = lower value)?
A: The normalized growth was 0.179 (active).

Q: What about the normalized growth (locus YGR052W, strain FMP48, stronger effect = lower value) of the same compound?
A: The normalized growth was 0.204 (active).

Q: And the normalized growth (locus YGR092W, strain DBF2, stronger effect = lower value)?
A: Its normalized growth is 0.15 (active).

Q: What about the normalized growth [2] of the same compound?
A: Its normalized growth is 0.208 (active).

Q: What about the normalized growth (locus YHR079C, strain IRE1, stronger effect = lower value) of the same compound?
A: Its normalized growth is 0.145 (active).

Q: And the normalized growth (locus YHR082C, strain KSP1, stronger effect = lower value)?
A: The normalized growth was 0.206 (active).

Q: And the normalized growth (locus YHR205W, strain SCH9, stronger effect = lower value)?
A: Its normalized growth is 0.226 (active).

Q: What about the normalized growth (locus YIL147C, strain SLN1, stronger effect = lower value) of the same compound?
A: Its normalized growth is 0.627 (active).

Q: And the normalized growth (locus YJL095W, strain BCK1, stronger effect = lower value)?
A: Its normalized growth is 0.186 (active).

Q: What about the normalized growth (locus YJL128C, strain PBS2, stronger effect = lower value) of the same compound?
A: Its normalized growth is 0.628 (active).

Q: What about the normalized growth (locus YJL157C, strain FAR1, stronger effect = lower value) of the same compound?
A: The normalized growth was 0.172 (active).

Q: And the normalized growth (locus YJR016C, strain ILV3, stronger effect = lower value)?
A: The normalized growth was 0.574 (active).

Q: And the normalized growth (locus YJR066W, strain TOR1 (second series), stronger effect = lower value)?
A: The normalized growth was 0.234 (active).

Q: What about the normalized growth (locus YJR066W, strain TOR1, stronger effect = lower value) of the same compound?
A: The normalized growth was 0.244 (active).

Q: And the normalized growth (locus YKL048C, strain ELM1, stronger effect = lower value)?
A: Its normalized growth is 0.327 (active).

Q: And the normalized growth (locus YKL067W, strain YNK1, stronger effect = lower value)?
A: Its normalized growth is 0.167 (active).

Q: What about the normalized growth (locus YKL101W, strain HSL1, stronger effect = lower value) of the same compound?
A: The normalized growth was 0.212 (active).

Q: What about the normalized growth (locus YKL193C, strain SDS22, stronger effect = lower value) of the same compound?
A: The normalized growth was 0.42 (active).

Q: And the normalized growth (locus YKL203C, strain TOR2, stronger effect = lower value)?
A: The normalized growth was 0.217 (active).

Q: And the normalized growth (locus YLR113W, strain HOG1, stronger effect = lower value)?
A: Its normalized growth is 0.275 (active).

Q: And the normalized growth (locus YLR133W, strain CKI1, stronger effect = lower value)?
A: The normalized growth was 0.205 (active).

Q: And the normalized growth (locus YLR403W, strain SFP1, stronger effect = lower value)?
A: The normalized growth was 0.175 (active).

Q: What about the normalized growth (locus YML070W, strain DAK1, stronger effect = lower value) of the same compound?
A: The normalized growth was 0.183 (active).

Q: What about the normalized growth (locus YMR001C, strain CDC5, stronger effect = lower value) of the same compound?
A: The normalized growth was 0.475 (active).

Q: What about the normalized growth (locus YMR205C, strain PFK2 (second series), stronger effect = lower value) of the same compound?
A: The normalized growth was 0.236 (active).

Q: And the normalized growth (locus YMR277W, strain FCP1, stronger effect = lower value)?
A: Its normalized growth is 0.352 (active).

Q: What about the normalized growth (locus YNL006W, strain LST8, stronger effect = lower value) of the same compound?
A: The normalized growth was 0.452 (active).

Q: What about the normalized growth (locus YNL020C, strain ARK1, stronger effect = lower value) of the same compound?
A: Its normalized growth is 0.182 (active).

Q: What about the normalized growth (locus YNL161W, strain CBK1, stronger effect = lower value) of the same compound?
A: The normalized growth was 0.427 (active).

Q: What about the normalized growth (locus YNL183C, strain NPR1, stronger effect = lower value) of the same compound?
A: The normalized growth was 0.185 (active).

Q: What about the normalized growth (locus YNL207W, strain RIO2, stronger effect = lower value) of the same compound?
A: Its normalized growth is 0.515 (active).

Q: What about the normalized growth (locus YNL222W, strain SSU72, stronger effect = lower value) of the same compound?
A: The normalized growth was 0.428 (active).

Q: And the normalized growth (locus YNL307C, strain MCK1 (second series), stronger effect = lower value)?
A: The normalized growth was 0.177 (active).

Q: And the normalized growth (locus YOL078W, strain AVO1, stronger effect = lower value)?
A: Its normalized growth is 0.483 (active).

Q: And the normalized growth (locus YOL136C, strain PFK27, stronger effect = lower value)?
A: Its normalized growth is 0.199 (active).

Q: And the normalized growth (locus YOR061W, strain CKA2, stronger effect = lower value)?
A: Its normalized growth is 0.23 (active).

Q: And the normalized growth (locus YOR119C, strain RIO1, stronger effect = lower value)?
A: Its normalized growth is 0.225 (active).

Q: What about the normalized growth (locus YOR231W, strain MKK1, stronger effect = lower value) of the same compound?
A: Its normalized growth is 0.171 (active).

Q: What about the normalized growth (locus YOR329C, strain SCD5, stronger effect = lower value) of the same compound?
A: Its normalized growth is 0.515 (active).

Q: And the normalized growth (locus YPL031C, strain PHO85, stronger effect = lower value)?
A: The normalized growth was 0.207 (active).

Q: What about the normalized growth (locus YPL153C, strain RAD53, stronger effect = lower value) of the same compound?
A: Its normalized growth is 0.193 (active).

Q: And the normalized growth (locus YPL204W, strain HRR25, stronger effect = lower value)?
A: Its normalized growth is 0.203 (active).

Q: And the normalized growth (locus YPL209C, strain IPL1, stronger effect = lower value)?
A: Its normalized growth is 0.601 (active).

Q: What about the normalized growth (locus YPL256C, strain CLN2, stronger effect = lower value) of the same compound?
A: Its normalized growth is 0.231 (active).

Q: What about the normalized growth (locus YPR025C, strain CCL1, stronger effect = lower value) of the same compound?
A: Its normalized growth is 0.611 (active).

Q: And the normalized growth (locus YPR106W, strain ISR1, stronger effect = lower value)?
A: The normalized growth was 0.475 (active).

Q: And the normalized growth (locus YPR111W, strain DBF20, stronger effect = lower value)?
A: Its normalized growth is 0.583 (active).

Q: And the normalized growth (strain NNK1, stronger effect = lower value)?
A: The normalized growth was 0.471 (active).

Q: And the normalized growth (strain TSCII, stronger effect = lower value)?
A: Its normalized growth is 0.495 (active).
